EP2 modulator – modulators of human EP2 prostaglandin E2 receptor. EP2-expressing cells, cAMP HTRF FRET, PGE2 co-stimulation. 0.83% of 260,000 active. AID 940. P43116. induction, % at 25 µM;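 active = compounds whose cAMP rise, as percent of the full-agonist control response, exceeds 60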;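 note: rat C6 glioma line stably carrying human EP2 under a CMV promoter; the protocol text gives 20 µM as final concentration; 100% = response of wells given 1 µM PGE2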
CHT PAM – allosterically activates the human high affinity choline transporter | Q9GZV3 | CHT-expressing cells, membrane potential dye, choline EC20; active compounds read high; LV-AA mutant CHT in HEK293 cells | B-score at 10 µM | 0.49% of 310,000 active;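 active = initial fluorescence not abnormally high and integrated response B-score, plate-corrected, over 3 SD above library mean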
Target sequence (Q9GZV3 whole entry, looked up): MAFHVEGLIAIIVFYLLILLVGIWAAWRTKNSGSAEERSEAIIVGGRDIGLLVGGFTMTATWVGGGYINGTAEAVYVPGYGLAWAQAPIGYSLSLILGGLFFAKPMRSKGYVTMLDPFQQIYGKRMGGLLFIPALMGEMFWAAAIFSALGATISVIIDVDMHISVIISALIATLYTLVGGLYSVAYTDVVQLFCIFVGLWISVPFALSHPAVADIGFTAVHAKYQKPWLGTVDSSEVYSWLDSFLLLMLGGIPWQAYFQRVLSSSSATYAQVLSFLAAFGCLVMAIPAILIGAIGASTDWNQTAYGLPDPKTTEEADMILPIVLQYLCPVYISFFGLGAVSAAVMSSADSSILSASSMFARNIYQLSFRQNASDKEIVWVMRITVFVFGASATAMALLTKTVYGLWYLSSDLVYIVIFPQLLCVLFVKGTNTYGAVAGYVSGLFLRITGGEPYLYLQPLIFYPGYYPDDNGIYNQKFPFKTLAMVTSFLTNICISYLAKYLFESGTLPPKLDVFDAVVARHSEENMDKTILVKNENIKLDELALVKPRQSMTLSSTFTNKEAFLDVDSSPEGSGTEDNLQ
PGE2 EP2 inh – inhibitors of human EP2 prostaglandin E2 receptor; C6 glioma cells expressing human EP2, cAMP TR-FRET; cells stimulated with saturating PGE2; 0.52% of 260,000 active; P43116; inhibition, % at 25 µM;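 active = percent inhibition above 40 after rounding to a whole number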;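 note: rat C6 glioma host cells with rolipram phosphodiesterase inhibitor present; the protocol text gives 20 µM as final concentration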
CHT block – inhibits the human high affinity choline transporter | AID 488975 | CHT-expressing cells, membrane potential dye, choline response; active compounds read low | B-score at 10 µM | 0.86% of 310,000 active;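 active = B-score over 3 SD under the library average, and starting fluorescence ratio not unusually high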;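 note: choline stimulus applied at its EC90 after an EC20 pre-addition; B-score computed on integrated fluorescence ratio after choline addition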
Active calls of the source: *; ! = repeats disagree. Only some compounds are listed: those with a hit (about 2.1% of all), similar ones and a draw of the others.

`CC1C(=O)N(Cc2ccccc2F)c2ccccc2N1C(=O)c1c(F)cccc1F` (configuration not stated) gave CHT PAM inactive and CHT block -5.1*.
`Cc1nnc2n(Cc3ccccc3)c(=O)c3c4c(sc3n12)COC(C(C)C)C4` (configuration not stated) gave EP2 modulator 64*, CHT PAM inactive, PGE2 EP2 inh 13 and CHT block inactive.
`Oc1c(Cl)cc(C(c2cc(Cl)c(O)c(Cl)c2)C(c2cc(Cl)c(O)c(Cl)c2)c2cc(Cl)c(O)c(Cl)c2)cc1Cl` gave EP2 modulator 28 and PGE2 EP2 inh 49*.
For Nc1cc(-c2ccco2)nn(CC(=O)NCc2ccco2)c1=O the results were EP2 modulator -20 and PGE2 EP2 inh 7.
Cc1cc(C)c(S(=O)(=O)c2ccccc2)c(OC(=O)c2c(F)cccc2F)n1 was read as EP2 modulator -9, CHT PAM inactive, PGE2 EP2 inh 2 and CHT block inactive.
Screening COc1ccc(-c2noc(COc3ccc4c(c3)OCO4)n2)cc1 returned EP2 modulator -17, CHT PAM inactive, PGE2 EP2 inh 99* and CHT block inactive.
`CN(C)/N=C/c1cc([N+](=O)[O-])ccc1O` gave EP2 modulator -34, CHT PAM inactive, PGE2 EP2 inh 5 and CHT block inactive.
Screening O=c1[nH]c(=S)n(-c2ccccc2F)c(O)c1/C=C1\C=Nc2ccccc21 returned EP2 modulator -99 and PGE2 EP2 inh 116*.
`Cc1ccc(C(=O)C2=C(O)C(=O)N(Cc3ccccc3)C2c2cccnc2)o1` (configuration not stated) gave EP2 modulator 61*, CHT PAM inactive, PGE2 EP2 inh 17 and CHT block inactive.
Screening COc1ccc(N(C(=O)c2ccco2)C(C(=O)NC2CCCCC2)c2ccccc2)cc1 (configuration not stated) returned EP2 modulator 62*!, CHT PAM inactive, PGE2 EP2 inh 11 and CHT block inactive.
COc1ccc(N=c2oc3c(OC)cccc3cc2C(=O)NC2CCCC2)cc1 was read as EP2 modulator 79* and PGE2 EP2 inh 5.
Screening CCn1c(CNc2nc(-c3ccccc3)cs2)nnc1SCC(=O)NC1CCCC1 returned EP2 modulator -2 and PGE2 EP2 inh 12.
Cc1ccc2[nH]c3c(NCc4ccccc4)ncnc3c2c1 was read as CHT PAM inactive and CHT block inactive.
Nc1nc2c(ncn2[C@@H]2CC[C@@H](CO)O2)c(=O)n1C(=O)c1ccccc1 was read as EP2 modulator -4 and PGE2 EP2 inh 57*.
Screening CC(=O)Nc1ccc(C(=O)CSc2nnc3c(C)cc4cc(C)cc(C)c4n23)cc1 returned EP2 modulator -5 and PGE2 EP2 inh 12.
Cc1ccc(S(=O)(=O)CCC(=O)c2ccc(O)cc2O)cc1 was read as EP2 modulator -9, CHT PAM inactive, PGE2 EP2 inh 5 and CHT block -5.2*.
`O=[N+]([O-])c1cc(C(F)(F)F)ccc1NC1CCN(Cc2ccccc2)CC1` gave EP2 modulator 61*, CHT PAM inactive, PGE2 EP2 inh 8 and CHT block inactive.
Cc1nc2ccccc2c(=O)n1Cc1ccco1 was read as EP2 modulator -21, CHT PAM inactive, PGE2 EP2 inh 9 and CHT block inactive.
For CCC1CCCCN1CCCNC(=O)c1ccc2c(c1)N(Cc1c(F)cccc1Cl)C(=O)CS2 (configuration not stated) the results were CHT PAM inactive and CHT block -5.4*.
For Cc1c(C(=O)c2no[n+]([O-])c2C(=O)c2cnn(C)c2C)cnn1C the results were EP2 modulator -20, CHT PAM inactive, PGE2 EP2 inh 11 and CHT block -5.9*.
COc1ccc(C(=O)N2CCC3(CC2)NC(=O)c2ccccc2N3)cc1OC was read as EP2 modulator -15 and PGE2 EP2 inh 6.
Screening CCc1ccc(/C=C2/SC(=S)N(CCC(=O)Nc3cccc(C(=O)O)c3)C2=O)cc1 returned CHT PAM inactive and CHT block -5.9*.
COc1ccc(C(=O)OCC(N)=O)cc1[N+](=O)[O-] was read as EP2 modulator 12, CHT PAM inactive, PGE2 EP2 inh 9 and CHT block inactive.
CCc1ccc(-n2c(SCC(=O)NC3CCCC3)nnc2-c2ccccn2)cc1 was read as EP2 modulator 35 and PGE2 EP2 inh 16.
Screening CC(C)CC(=O)Nc1ccccc1N1CCN(c2ccccc2)CC1 returned EP2 modulator 16, CHT PAM inactive, PGE2 EP2 inh 5 and CHT block inactive.
For Cc1ccc(C(=O)N2CCCc3ccccc32)c(F)c1F the results were EP2 modulator 62*, CHT PAM inactive, PGE2 EP2 inh 4 and CHT block inactive.
O=C(Cn1c(-c2cccs2)cc2cccnc21)NCCc1ccncc1 was read as EP2 modulator -14 and PGE2 EP2 inh 6.
For CCC(=O)OCN1C(=O)C=CC1=O the results were EP2 modulator -33 and PGE2 EP2 inh 82*.
Screening COc1cc(-n2nc(C)c3c2OC(N)=C(C#N)C3c2ccccc2)c(Cl)c(Br)c1O (configuration not stated) returned EP2 modulator 9, CHT PAM inactive, PGE2 EP2 inh 12 and CHT block -10*.
`COCCNC(=S)N(CCN(C)C)Cc1cc2cc(OC)ccc2[nH]c1=O` gave EP2 modulator -17 and PGE2 EP2 inh 11.
`CCc1cccc2c(CN3CCc4nc(C)[nH]c(=O)c4C3)c[nH]c12` gave EP2 modulator -34 and PGE2 EP2 inh 8.
Screening O=[N+]([O-])c1cc(Cc2cc([N+](=O)[O-])c3cccnc3c2O)c(O)c2ncccc12 returned EP2 modulator -16 and PGE2 EP2 inh 75*.
For Cc1ccc2[nH]c(=O)c(CN(CCN3CCOCC3)Cc3nnnn3Cc3ccc(F)cc3)cc2c1 the results were EP2 modulator -1 and PGE2 EP2 inh 9.
CCn1c(SCC(=O)c2ccc(OC)c(OC)c2)nnc1-c1ccoc1C was read as EP2 modulator -19 and PGE2 EP2 inh 12.
Screening CCOC(=O)c1c(-c2ccc(OC)c(OC)c2)csc1NC(=O)COC returned EP2 modulator -2 and PGE2 EP2 inh 9.
For O=C(Nc1cccc(C(F)(F)F)c1)Nc1ccc2c(c1)C(=O)OC2 the results were EP2 modulator -32 and PGE2 EP2 inh 8.
COc1ccc(C(=O)NC(=S)Nc2ccc(S(=O)(=O)Nc3nccs3)cc2)cc1OC was read as EP2 modulator -138 and PGE2 EP2 inh 43*.
For Cc1cccc(C)c1NC(=O)C(C)Sc1nnc(-c2cccnc2)n1C (configuration not stated) the results were EP2 modulator -1 and PGE2 EP2 inh 7.
CCOC(=O)C1=C(C)N=c2s/c(=C/c3cccc([N+](=O)[O-])c3O)c(=O)n2C1c1ccccc1 (configuration not stated) was read as CHT PAM inactive and CHT block -8*.
Screening O=C1c2ccccc2C(=O)c2c1ccc(N1C(=O)c3ccccc3C1=O)c2-c1c(N2C(=O)c3ccccc3C2=O)ccc2c1C(=O)c1ccccc1C2=O returned EP2 modulator 0 and PGE2 EP2 inh 45*.

High-throughput results (PubChem)
